Compound activity: PubChem, National Center for Advancing Translational Sciences (NCATS)
HepG2 tox-1 = HepG2 cytotoxicity, counter-screen for TGF-b inhibitors; HepG2 CAGA-GFP viability, ATP luminescence, 18 h; Potency, µM (series often up to 46.1 µM), without a hit: at the top dose activity change, negative = cytotoxicity, hits mostly cytotoxic; hit rate 0.76% among 410,000; AID 588856; further: potency means the concentration at half of the fitted maximal effect
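HepG2 CAGA-GFP cells (1000/well, DMEM with 1% FBS) received compound, then TGF-beta at 500 pg/mL final, and were incubated 18 hours at 37 degrees C. Viability was read by CellTiter-Glo luminescence. Media-only wells were set as complete cell-killing and DMSO as no toxicity.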
TGFb inhibitor = blocks TGF-b signaling; HepG2 CAGA-GFP TGF-b/SMAD3 reporter, GFP fluorescence, 18 h; TGF-beta stimulated, 500 pg/mL final; Potency, µM (top dose mostly 46.1 µM), inactives show top-dose activity, negative = inhibition, most hits filed as inhibitors; hit rate 1.2% among 410,000; further: potency means the concentration at half of the fitted maximal effect; on the % scale 0 is the no-effect control and ±100 the full control effect; nearly all actives have a fitted effect of over 65% in size
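Read-out: total well GFP (ex488/em500-530) summed from mean per-cell fluorescence. Cells: HEPG2 CAGA-GFP, 1% FBS DMEM, 18 h at 37 degrees C with 500 pg/mL final TGF-beta. Unstimulated wells served as the full-inhibition control; stimulated DMSO wells = 0%.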
S-ASM inh = human S-ASM enzyme inhibition | placental ASM, HMU-PC fluorogenic substrate, 60 min | Potency, µM (top dose mostly 57.5 µM), without a hit: at the top dose activity change, negative = inhibition, usual class: inhibitors | hit rate 0.006% among 340,000; further: potency means the concentration at half of the fitted maximal effect
Target sequence (P17405 47-631 limits assumed): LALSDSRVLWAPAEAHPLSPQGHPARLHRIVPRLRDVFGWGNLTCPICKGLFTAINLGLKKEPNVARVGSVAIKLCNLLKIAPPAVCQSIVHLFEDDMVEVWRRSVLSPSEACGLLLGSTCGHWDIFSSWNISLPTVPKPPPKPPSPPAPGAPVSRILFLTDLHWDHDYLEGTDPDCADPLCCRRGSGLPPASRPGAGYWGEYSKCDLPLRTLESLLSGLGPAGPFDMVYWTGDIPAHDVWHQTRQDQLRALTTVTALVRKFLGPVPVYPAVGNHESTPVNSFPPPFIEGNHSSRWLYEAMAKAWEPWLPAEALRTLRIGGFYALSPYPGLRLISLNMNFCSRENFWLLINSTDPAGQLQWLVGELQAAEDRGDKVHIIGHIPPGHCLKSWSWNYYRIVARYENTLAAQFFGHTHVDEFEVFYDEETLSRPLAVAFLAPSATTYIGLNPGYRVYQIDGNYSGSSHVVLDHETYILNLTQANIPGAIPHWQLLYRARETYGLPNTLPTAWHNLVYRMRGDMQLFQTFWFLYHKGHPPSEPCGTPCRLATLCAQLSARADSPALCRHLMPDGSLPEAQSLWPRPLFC
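Fluorogenic HMU-PC substrate (9 uM final) is turned over by placental ASM in 60 min at 37 C after a 10 min compound preincubation. Reaction ended by alkaline stop (pH 10), with fluorescence read at 386/447 nm.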
IL1B secr inh = inflammasome signaling inhibition, IL-1 beta readout. THP-1 LPS/ATP IL-1B secretion, AlphaLISA, 16 h; hits give low values. activity change, % at 57.5 µM. hit rate 4.7% among 360,000. AID 743279; in the data active means activity change below about -50%; inconclusive means mostly about -30% to -49%; further: on the % scale 0 is the no-effect control and ±100 the full control effect
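THP-1 cells pretreated 1 hr with compounds (up to 57.5 uM final), then stimulated with LPS (250 ng/mL final) plus ATP (1.25 mM final); secreted IL-1B measured by AlphaLISA after 16 hr, decreased signal indicating inhibition.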
TDP1 cell noCPT = qHTS for Inhibitors of human tyrosyl-DNA phosphodiesterase 1 (TDP1): qHTS in cells in absence of CPT | DT40 Tdp1-/- hTDP1 cells, no CPT, ATP luminescence, 48 h | Potency, µM (series often up to 46.2 µM), inactives show at the top dose activity change, negative = growth inhibition, usual class: inhibitors | hit rate 15% among 420,000; further: potency means the concentration at half of the fitted maximal effect; on the % scale 0 is the no-effect control and ±100 the full control effect; nearly all actives have a fitted effect of over 55% in size
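DT40 Tdp1-/-;hTDP1 cells, no CPT (DMSO vehicle only), 400 cells/well; compounds pin-transferred; ≥48 hr, 37 °C; CellTiter-Glo 30 min RT dark, luminescence read.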
DT40 TDP1 CPT = DT40-hTDP1 cell growth loss with CPT. chicken DT40 Tdp1-/-;hTDP1 cells + 20 nM CPT, ATP luminescence, 48 h. Potency, µM (highest dose often 46.2 µM), inactives show top-dose activity change, negative = growth inhibition, actives largely listed as inhibitors. hit rate 12% among 420,000. AID 686979; further: potency means the concentration at half of the fitted maximal effect; on the % scale 0 is the no-effect control and ±100 the full control effect; nearly all actives have a fitted effect of over 55% in size
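Chicken DT40 Tdp1-/- cells complemented with human TDP1, 400 cells/well, exposed to compounds plus 20 nM camptothecin for at least 48 h at 37 C; viability read as ATP content by CellTiter-Glo luminescence.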
TGFb confirm = TGF-b pathway inhibition, cherry-pick retest | hit rate 63% among 1,600 | shares compounds with TGFb inhibitor | HepG2 CAGA-GFP TGF-b reporter, GFP fluorescence, 18 h; cells stimulated with TGF-beta, 500 pg/mL | Potency, µM (doses to about 46.1 µM), inactives show at the top dose activity, negative = inhibition, hits mostly inhibitors; further: potency means the concentration at half of the fitted maximal effect; on the % scale 0 is the no-effect control and ±100 the full control effect; nearly all actives have a fitted effect of over 65% in size
HepG2 tox-2 = toxic to HepG2 cells in TGF-b counterscreen. shares compounds with TGFb inhibitor. HepG2 CAGA-GFP viability, ATP luminescence, 18 h; cells stimulated with TGF-beta, 500 pg/mL. Potency, µM (series often up to 46.1 µM), for inactives: at the highest dose activity, negative = cytotoxicity, usual class: inhibitors. hit rate 27% among 1,600; further: potency means the concentration at half of the fitted maximal effect; on the % scale 0 is the no-effect control and ±100 the full control effect; nearly all actives have a fitted effect of over 70% in size
TGFb CCL64 inh = blocks TGF-b signaling in CCL64 reporter cells | shares compounds with TGFb inhibitor | CCL64 CAGA-GFP reporter, TGF-b stimulated, GFP fluorescence, 18 h | Potency, µM (doses to about 46.1 µM), inactives show at the top dose activity, negative = inhibition, hits mostly inhibitors | hit rate 41% among 1,600 | AID 720536; further: potency means the concentration at half of the fitted maximal effect; nearly all actives have a fitted effect of over 65% in size
COP TGFb inh = blocks TGF-b signaling in HepG2 COP reporter | shares compounds with TGFb inhibitor | HepG2 COP-GFP TGF-b reporter, GFP fluorescence, 18 h; cells stimulated by added recombinant TGF-beta | Potency, µM (highest dose often 46.1 µM), for inactives: at the highest dose activity, negative = inhibition, most hits filed as inhibitors | hit rate 3% among 1,600 | AID 720537; further: potency means the concentration at half of the fitted maximal effect; nearly all actives have a fitted effect of over 70% in size
* marks the source's active call; other numbers are inactive results; ? = inconclusive; / = no result given. Sampled rows, rich in hits. Any-hit rate of the full collection: about 19%. Unless noted, the call rests on the fitted dose curve; in most records, active means well fitted curve in the direction sought with a large enough effect; inconclusive means small, poorly fitted or top-dose-only effect, or another doubt; inactive means no such curve, though single readings can be large; an effect the other way counts as inactive or inconclusive.

SMILES	HepG2 tox-1	TGFb inhibitor	S-ASM inh	IL1B secr inh	TDP1 cell noCPT	DT40 TDP1 CPT	TGFb confirm	HepG2 tox-2	TGFb CCL64 inh	COP TGFb inh
CN1CCN(C(=O)c2cc3nc(-c4ccccc4)cc(-c4ccccc4)n3n2)CC1	-9%	10%	131%	?	?	-28%	/	/	/	/
CC1=C(C(=O)N(C(C)C)C(C)C)CC(CC(=O)NCc2cccc3ccccc23)C(=O)N1Cc1ccc(C(C)(C)C)cc1 (stereo not drawn)	-8%	7.9µM*	/	?	?	?	16µM*	?	?	30%
COc1ccccc1N1CCN(C(=O)c2ccc(NS(=O)(=O)c3ccc(C)cc3)cc2)CC1	-7%	7%	0%	11	?	?	/	/	/	/
CCn1c2ccccc2c2cc(/C=N/NC(=O)c3ccccc3C)ccc21	-12%	4µM*	14%	51	2.6µM*	2.6µM*	8.2µM*	4.1µM*	?	18%
CCOc1ccc(NCc2nc3ccccc3n2CCOc2ccccc2)cc1	-23%	20µM*	-13%	-96*	?	?	15µM*	-29%	-19%	13%
CCOc1ccc(Cl)cc1-c1cc(C(=O)NCc2cc(C(F)(F)F)cc(C(F)(F)F)c2)[nH]n1	-22%	16µM*	/	0	?	23µM*	16µM*	?	?	21%
Cc1ccc2c(c1)N(C(=O)NCc1ccccc1)CCO2	-12%	?	/	/	-8%	0%	/	/	/	/
Cc1cccc(Nc2ncnc3onc(-c4ccc(F)cc4)c23)c1C	-12%	0%	-4%	12	?	?	/	/	/	/
COc1ccc(OC)c(C2NC(=O)NC(C)=C2C(=O)Nc2cc(C)cc(C)c2)c1 (stereo not drawn)	-4%	-9%	/	/	-11%	-3%	/	/	/	/
CC(=O)Nc1ncc(Cc2cccc(Cl)c2)s1	15%	-17%	2%	77	-8%	-8%	/	/	/	/
COc1ccc2[nH]c3c(N4CCc5ccccc5C4)ncnc3c2c1	-52%	7.1µM*	101%	-97*	1.3µM*	1.2µM*	?	23µM*	18µM*	?
COc1ccc(C(=O)/C(C#N)=N/Nc2ccccc2[N+](=O)[O-])cc1	-18%	1.1µM*	-13%	-22	1.8µM*	2.3µM*	10µM*	?	?	1%
CCOC(=O)c1cccc(NC(=O)C(C)n2nc(C)c3c(C)n(-c4ccccc4)nc3c2=O)c1 (stereo not drawn)	-35%	?	/	/	?	?	/	/	/	/
CN(CC(=O)Nc1cccc(S(=O)(=O)N2CCCC2)c1)CC(=O)Nc1ccc(Cl)c(C(F)(F)F)c1	-14%	16µM*	-18%	-66*	16µM*	?	16µM*	?	29µM*	60%
CCO[C@@H]1OC(C(=O)NCc2nc3ccccc3[nH]2)=C[C@H](C(C)(C)C)[C@H]1CCCO	-5%	1.6µM*	4%	34	1.2µM*	1.3µM*	?	6%	?	-25%
CCOC(=O)C1=C(CC)Nc2ccccc2N=C1NC(=O)c1cc(C)on1	-24%	0%	1%	0	?	-23%	/	/	/	/
O=C(N/N=C/c1cccc(O)c1)c1ccc2c(c1)OCCO2	14%	26%	2%	-12	4%	1%	/	/	/	/
Oc1ccc(C[C@H]2CNC(=S)N2CC2CCCN2C[C@H](Cc2ccccc2)N2C[C@H](Cc3ccc(O)cc3)N(CCc3ccccc3)C2=S)cc1 (stereo partly drawn)	2%	7.9µM*	?	?	23µM*	23µM*	5.8µM*	?	9.2µM*	62%
O=C1N=C(N2CCOCC2)S/C1=C\c1ccc(-c2ccccc2Cl)o1	0%	9%	111%	-17	?	-22%	/	/	/	/
C(=C\c1ccccc1)/CN1CCN(C(c2nnnn2C2CCCC2)C2CC2)CC1 (stereo not drawn)	-27%	7.9µM*	/	11	13µM*	18µM*	?	-24%	-15%	12%
COc1ccccc1N1CCN(C(=O)CCC(=O)N2CCN(c3ccccc3OC)CC2)CC1	-15%	-13%	11%	-13	?	-29%	/	/	/	/
COc1cc(/C=C(\C#N)c2nc3ccccc3[nH]2)cc(Br)c1OCc1ccccc1	-29%	11µM*	294%	-18	21µM*	18µM*	?	?	-19%	22%
CC1=C(C(=O)N(C(C)C)C(C)C)CC(CC(=O)NCCc2ccccn2)C(=O)N1Cc1ccc(C(C)(C)C)cc1 (stereo not drawn)	-68%	8.9µM*	/	-23	?	16µM*	-21%	-13%	?	11%
Cc1ccc(CN(C)CC(=O)Nc2ccccc2C(=O)NC2CC2)o1	0%	1%	-2%	-13	27%	-12%	/	/	/	/
COc1ccc(Cl)cc1NC(=O)C1CC(c2c(F)cccc2Cl)=NO1 (stereo not drawn)	-3%	-3%	-12%	4	?	?	/	/	/	/
